Test results from PubChem BioAssay (Tox21).
Values joined by “and” are separate entries in the source; they are usually repeats but may differ in a detail not shown here. Equal entries are not always repeated. Results filed as inconclusive are left out. A call without a number means that no potency is given here. Active and inactive are the calls of the source. Calls come from the whole dose curve; as a rule, active = well fitted cell-killing curve with a large enough effect in the repeat runs; inconclusive = weak or mixed curves, or effect the other way; inactive = no such curve, though single readings can be large or run the other way.

experiment: qHTS assay to identify small molecule antagonists of the retinoid-related orphan receptor gamma (ROR-gamma) signaling pathway - cell viability counter screen (AID 1159520); conditions: Tet-on RORgamma CHO cells viability, ATP luminescence, 16 h; series mostly up to 92.4 µM; note: nearly all actives have a fitted effect of over 50% in size
Source text: U.S. Tox21 Program National Center for Advancing Translational Sciences [NCATS] NIH Chemical Genomics Center [NCGC] U.S. Environmental Protection Agency [EPA] National Institutes of Environmental Health Sciences [NIEHS] National Toxicology Program [NTP] U.S. Food and Drug Administration [FDA] Tox21 Assay Overview: Nuclear steroid hormone receptors are involved in many biological processes including inflammatory responses, cell proliferation, and apoptosis. Environmental factors or compounds disrupting these nuclear receptor pathways and gene expression may promote susceptibility to immunotoxicants and autoimmune diseases. One important group of these expression factors are the retinoid-related orphan receptors. To assess compounds that may interfere with the retinoid-related orphan receptor gamma (ROR-gamma) transcription factor, a cell-based luciferase assay was used. The CHO cell-based assay utilizes a TET-inducible ROR expression factor and ROR response element-LUC reporter gene. Reporter gene activity was induced using Doxycycline Hyclate and measured after 16 hr incubation. Tet-on ROR gamma CHO cells were used to screen against the Tox21 10K compound library for cytotoxicity by measuring the viability of the cells based on the quantitation of the ATP.
Tox21 Assay Protocol Summary: Tet-on ROR gamma CHO cells were dispensed at 1,000 cells in 4 uL of culture medium per well into white wall/solid bottom 1536-well plates using a Multidrop Combi (Thermo Scientific, Waltham, MA) dispenser. Following incubation at 37 C and 5% CO2 for 4 hr, 23 nL of compounds dissolved in DMSO, positive controls or DMSO only were transferred by a Pintool station (Kalypsys, San Diego, CA) and after 2 hr incubation at 37 C, one ul of 1 uM (final concentration) of Doxycycline Hyclate was added to all the wells by using a Flying Reagent Dispenser (FRD) (Aurora Discovery, San Diego, CA). After 16 hr incubation at 37 C and 5% CO2, 5 uL of CellTiter-Glo reagent (Promega Corporation, Madison, WI) was added to each assay plate using FRD. After 30 min incubation at room temperature, luminescence was quantified on a ViewLux plate reader (Perkin Elmer, Waltham, MA).
Potency is the fitted concentration of half-maximal effect.

Structure (SMILES) | Potency
CC(=[OH+])/C=C(/C)[O-].CC(=[OH+])/C=C(\C)[O-].CC(=[OH+])/C=C(\C)[O-].[Fe] | inactive
BrC(Br)Br | inactive
Clc1ccc(Oc2ccccc2)cc1 | inactive
CCCCCCCCCCBr | inactive
CCCCCCCCCCCCCCCC[n+]1ccccc1 | 54.5 µM (active) [middle of 4 runs]
BrCBr | inactive
O=S(=O)(c1ccc(Cl)cc1)c1ccc(Cl)cc1 | inactive
COP(=O)(OC)SCn1c(=O)oc2cc(Cl)cnc21 | inactive
CCOP(=S)(OCC)SCS(=O)(=O)C(C)(C)C | inactive
N#CCc1ccc(Cl)cc1 | inactive
CCN | inactive
Clc1ccc(-c2ccc(Cl)c(Cl)c2Cl)c(Cl)c1Cl | inactive
NNC(=O)c1ccccc1 | inactive
CCOCCOC(C)=O | inactive
CC(C)(c1ccc(O)c(-c2ccccc2)c1)c1ccc(O)c(-c2ccccc2)c1 | 43.3 µM (active)
Cc1cc(C(F)(C(F)(F)F)C(F)(F)F)ccc1NC(=O)c1cccc(I)c1C(=O)NC(C)(C)CS(C)(=O)=O | inactive
Cc1ccc(CCl)cc1 | inactive
COc1ccc(OC)c(C=O)c1 | inactive
CC(Cl)CN(C)C (stereo not given) | inactive
C=COCCCl | inactive

Structure (SMILES) | Potency
CN(C)C1CSSSC1 | inactive
O=C(CCCN1CCC2(CC1)C(=O)NCN2c1ccccc1)c1ccc(F)cc1 | inactive
COP(=O)(CCC(=O)NCO)OC | inactive
CN(CCCC(=O)c1cccnc1)N=O | inactive
[Cl][Sb]([Cl])[Cl] | 48.6 µM (active)
[CH3][Hg][Cl] | 4.31 µM (active)
Nc1ccc(Sc2ccc(N)cc2)cc1 | inactive
Fc1ccc(Oc2ccnc3cc(Cl)cc(Cl)c23)cc1 | inactive
N#CNC#N | inactive
CCOCn1c(-c2ccc(Cl)cc2)c(C#N)c(Br)c1C(F)(F)F | 9.69 µM (active)
CCCCCCCCCBr | inactive
N#Cc1ccccc1N | inactive
C[As+](C)(C)CC(=O)[O-] | inactive
Nc1c(Oc2ccccc2)cc(O)c2c1C(=O)c1ccccc1C2=O | inactive
N#CCCSCCC#N | inactive
CC(=[OH+])/C=C(/C)[O-].CC(=[OH+])/C=C(\C)[O-].CC(=[OH+])/C=C(\C)[O-].[Al] | inactive
CCCCCCCCCCCCCCCC[N+](C)(C)C | 29.5 µM (active) and 61.1 µM (active) and 29.8 µM (active)
CCOC(=O)OC1=C(c2cc(C)ccc2C)C(=O)NC12CCC(OC)CC2 (stereo not given) | inactive
C[C@]12CC[C@H]3[C@@H](CCC4=CC(=O)CC[C@@]43C)[C@@H]1CC[C@@H]2O | inactive
CC(C)(C)OO | inactive
